Reference: PubChem BioAssay (NCATS)
Inconclusive results are not listed. Values without a mark were called inactive. Active and inactive are the calls of the source. Calls come from the whole dose curve; as a rule, active = well fitted inhibition curve with a large enough effect; inconclusive = small, poorly fitted or top-dose-only effect; inactive = flat fitted curve, though single readings scatter.

Columns and labels:
CRL-7250 = normal cell line; assay: Cytotoxic Profiling of Annotated Libraries Using Quantitative High-Throughput Screening (AID 1296008); settings: Five cell lines viability, CellTiter-Glo ATP luminescence, 48-72 h; max response: stronger effect = lower value; note: potency is the fitted concentration of half-maximal effect; for max response: % is set by controls: 0 for no effect and ±100 for the full control effect
How it was run: (§1)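 Compounds were pin-transferred onto cells and incubated 48 or 72 hr at 37 degree Celsius, 95% humidity. CellTiter-Glo was added, plates sat 10 min at room temperature, then ATP-coupled luminescence was imaged as the viability read-out.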

HaCat [1] = assay: as above; settings: Five cell lines viability, CellTiter-Glo ATP luminescence, 48-72 h; max response: stronger effect = lower value
How it was run: as §1

NIH3T3 = assay: as above; settings: Five cell lines viability, CellTiter-Glo ATP luminescence, 48-72 h; max response: stronger effect = lower value
How it was run: as §1

KB-3-1 = assay: as above; settings: Five cell lines viability, CellTiter-Glo ATP luminescence, 48-72 h; max response: stronger effect = lower value
How it was run: as §1

HACAT [2] = assay: qHTS assay to identify novel small-molecules to repurpose for Merkel cell carcinoma treatment (AID 1296009); settings: MCC and control cell lines, CellTiter-Glo viability, 72 h; at 44.8 µM (top of the series) unless noted
How it was run: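 Luminescence from CellTiter-Glo, read 10 min after addition at room temperature, reported viability following a 72 hr, 37 degree celsius treatment with NPC or MIPE compounds in titration; values normalized to plate controls.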
Note: nearly all actives have a fitted effect of over 60% in size.

Question: Which max response (CRL-7250) does the source give for `C/C(=C\Cc1c(O)c(Cl)c(C)c(C=O)c1O)CC/C=C(\C)[C@H]1CC(=O)C(C)(C)O1` here?
Answer: Its max response is -27.3%.

Question: What about the max response (HaCat [1]) of the same compound?
Answer: Its max response is -8.07%.

Question: And the max response (NIH3T3)?
Answer: Its max response is -17.5%.

Question: What does the source list for `C=C1C(=O)OC2CC(C)C(CCC(C)=O)=CCC12` (stereo not given)?
Answer: max response (CRL-7250): -28.7%; outcome (HaCat [1]): inactive; max response (KB-3-1): -13.7%; outcome (HACAT [2]): inactive

Question: For `CCC(C)CNCC(=O)N1CCc2sccc2C1COc1cccc(C)c1` (stereo not given), which max response (CRL-7250) is on record?
Answer: Its max response is -0.461%.

Question: And the max response (HaCat [1])?
Answer: Its max response is 1.97%.

Question: What about the max response (NIH3T3) of the same compound?
Answer: The max response was -25.4%.

Question: With `COc1ccc(S(=O)(=O)Nc2c(C)cc(C)cc2C)cc1` as the compound, how does the outcome (CRL-7250) read?
Answer: The outcome was “inactive”.

Question: And the max response (HaCat [1])?
Answer: The max response was -0.296%.

Question: And the max response (NIH3T3)?
Answer: The max response was 0.769%.

Question: `Cc1nc2c(C(F)(F)F)cccc2nc1-c1ccc(-c2cccc(S(C)(=O)=O)c2)cc1` was tested. Which max response (CRL-7250) did it give?
Answer: The max response was -1.09%.

Question: What about the max response (HaCat [1]) of the same compound?
Answer: The max response was -0.882%.

Question: What about the max response (NIH3T3) of the same compound?
Answer: Its max response is -12.4%.

Question: With `C=C(C)C1=C[C@@]2(C)C(=CC1=O)CC[C@@H](O)[C@@H]2C` as the compound, how does the max response (CRL-7250) read?
Answer: The max response was 3.24%.

Question: What about the outcome (HaCat [1]) of the same compound?
Answer: Its outcome is “inactive”.

Question: And the outcome (KB-3-1)?
Answer: Its outcome is “inactive”.

Question: And the outcome (HACAT [2])?
Answer: Its outcome is “inactive”.

Question: How did the max response (CRL-7250) turn out when `N#CC(CCCN1CCN(/N=C/c2cccnc2)CC1)(c1ccccc1)c1ccccc1` was run?
Answer: Its max response is -20.5%.

Question: And the max response (HaCat [1])?
Answer: Its max response is -26.9%.

Question: And the max response (NIH3T3)?
Answer: Its max response is -25.1%.

Question: Which max response (CRL-7250) does the source give for `CCC[C@H](N[C@H]1CCc2cc(F)cc(F)c2C1)C(=O)Nc1cn(C(C)(C)CNCC(C)(C)C)cn1` here?
Answer: Its max response is 4.72%.

Question: What about the max response (HaCat [1]) of the same compound?
Answer: The max response was -2.54%.

Question: And the max response (NIH3T3)?
Answer: The max response was -10.9%.

Question: With `CC(=O)Nc1cccc(Nc2ncnc(N3CCC(OCc4ccc(OC(F)(F)F)cc4)CC3)n2)c1C` as the compound, how does the Potency (CRL-7250) read?
Answer: Its Potency is 13 µM (active).

Question: What about the max response (HaCat [1]) of the same compound?
Answer: The max response was -26.7%.

Question: What about the max response (NIH3T3) of the same compound?
Answer: Its max response is -3.89%.

Question: How did the max response (CRL-7250) turn out when `O=C(c1ccc(F)cc1)N1CCCC(c2nc(-c3ccc(F)cc3)no2)C1` (stereo not given) was run?
Answer: The max response was -19.5%.

Question: And the max response (HaCat [1])?
Answer: Its max response is -5.25%.

Question: And the max response (NIH3T3)?
Answer: Its max response is -12.8%.

Question: How did the outcome (CRL-7250) turn out when `CC1(C)OC[C@H](NC(=O)Nc2ccc(Br)cc2Br)[C@H](c2ccccc2)O1` was run?
Answer: Its outcome is “inactive”.

Question: And the max response (HaCat [1])?
Answer: The max response was -5.94%.

Question: What about the max response (NIH3T3) of the same compound?
Answer: The max response was 0.948%.

Question: What does the source list for `Cc1[nH]c(/C=C2\C(=O)Nc3cc(-c4ccccc4)ccc32)c(C)c1CCC(=O)O`?
Answer: max response (CRL-7250): -17.7%; outcome (HaCat [1]): inactive; max response (KB-3-1): -8.26%; outcome (HACAT [2]): inactive

Question: With `COc1cc(CN(CCN)C(=O)c2cccs2)ccc1OCc1ccccc1` as the compound, how does the max response (CRL-7250) read?
Answer: Its max response is 4.59%.

Question: What about the max response (HaCat [1]) of the same compound?
Answer: Its max response is -3.01%.

Question: And the max response (NIH3T3)?
Answer: The max response was -11.2%.

Question: `O=C(NNc1nc2cc(F)ccc2n2cccc12)c1cnccn1` was tested. Which Potency (CRL-7250) did it give?
Answer: The Potency was 1.3 µM (active).

Question: And the Potency (HaCat [1])?
Answer: The Potency was 3.26 µM (active).

Question: And the Potency (NIH3T3)?
Answer: Its Potency is 4.11 µM (active).

Question: For `CC1(C)CC[C@]2(C(=O)O)CC[C@]3(C)C(=CCC4[C@@]5(C)C[C@@H](O)[C@H](O)[C@@](C)(CO)C5CC[C@]43C)[C@@H]2[C@@H]1O` (stereo not given in full), which max response (CRL-7250) is on record?
Answer: Its max response is 2.24%.

Question: And the max response (HaCat [1])?
Answer: The max response was -17.5%.

Question: And the max response (NIH3T3)?
Answer: The max response was 4.68%.

Question: Which max response (CRL-7250) does the source give for `CNC(=O)c1cc(Oc2ccc(NC(=O)c3cccc(C(F)(F)F)c3)cc2)ccn1` here?
Answer: Its max response is -16.9%.

Question: And the max response (HaCat [1])?
Answer: The max response was -5.26%.

Question: And the max response (NIH3T3)?
Answer: The max response was -24.9%.

Question: For `C[C@@H](Nc1ncnc2[nH]c(-c3ccc(O)cc3)cc12)c1ccccc1`, which max response (CRL-7250) is on record?
Answer: The max response was -9.15%.

Question: And the Potency (HaCat [1])?
Answer: The Potency was 0.82 µM (active).

Question: And the Potency (NIH3T3)?
Answer: The Potency was 14.6 µM (active).

Question: What does the source list for `O=C(Nc1ccccc1)c1ccc(Nc2nnc(-c3ccc(O)cc3)c3ccccc23)cc1`?
Answer: max response (CRL-7250): -21.4%; max response (HaCat [1]): -7.55%; max response (NIH3T3): -26.5%

Question: Which results are given for `Cc1cc(CS(=O)(=O)c2ccccc2)cc(OCc2ccc(CN3CCCC3CO)cc2)c1` (stereo not given)?
Answer: max response (CRL-7250): 4.21%; outcome (HaCat [1]): inactive; max response (KB-3-1): -16.6%; outcome (HACAT [2]): inactive

Question: How did the max response (CRL-7250) turn out when `C/C(=C/C=C\C=C\Cc1cnco1)[C@@H](O)C(C)(C)C(N)=O` was run?
Answer: The max response was 0.0485%.

Question: And the max response (HaCat [1])?
Answer: The max response was -5.26%.

Question: And the max response (NIH3T3)?
Answer: The max response was -15.3%.

Question: With `Cc1cc(C(C)Nc2ccccc2C(=O)O)c2nc(N3CCOCC3)cc(=O)n2c1` (stereo not given) as the compound, how does the max response (CRL-7250) read?
Answer: The max response was -22.4%.

Question: What about the Potency (HaCat [1]) of the same compound?
Answer: Its Potency is 7.31 µM (active).

Question: And the Potency (NIH3T3)?
Answer: The Potency was 23.1 µM (active).

Question: With `CC(C)=CCc1cc2c(cc1O)OC[C@H]1c3ccc(O)cc3O[C@@H]21` as the compound, how does the max response (CRL-7250) read?
Answer: Its max response is -7.41%.

Question: What about the max response (HaCat [1]) of the same compound?
Answer: Its max response is -13.5%.

Question: What about the max response (NIH3T3) of the same compound?
Answer: Its max response is -23.2%.

Question: What does the source list for `COc1ccc2nccc(C(=O)CC[C@@H]3CCN(CC#Cc4cc(F)cc(F)c4F)C[C@@H]3C(=O)O)c2c1`?
Answer: max response (CRL-7250): -3.43%; outcome (HaCat [1]): inactive; max response (KB-3-1): 5.2%; outcome (HACAT [2]): inactive

Question: Which results are given for `NC(N)=NC(=O)c1cnn(-c2cccc3ncccc23)c1C1CC1`?
Answer: max response (CRL-7250): -23.8%; max response (HaCat [1]): -2.12%; max response (NIH3T3): -11.3%

Question: Which max response (CRL-7250) does the source give for `O=C(NCCCN1CCOCC1)c1cnn2c(-c3ccccc3)cc(-c3ccccc3)nc12` here?
Answer: The max response was -7.62%.

Question: What about the max response (HaCat [1]) of the same compound?
Answer: Its max response is -15.4%.

Question: What about the max response (NIH3T3) of the same compound?
Answer: Its max response is -12.1%.

Question: Which outcome (CRL-7250) does the source give for `CCc1cccc(CC)c1-n1c(C=C(C)C)c(C(=O)N2CCNCC2)cc(-c2nc(-c3ccc(C(F)(F)F)cc3)cs2)c1=O` here?
Answer: The outcome was “inactive”.

Question: And the max response (HaCat [1])?
Answer: Its max response is -5.33%.

Question: And the max response (NIH3T3)?
Answer: The max response was -4.22%.

Question: What does the source list for `CCc1cc2c(cc1CC)CC(NCC(O)c1ccc(O)c3[nH]c(=O)ccc13)C2` (stereo not given)?
Answer: outcome (CRL-7250): inactive; max response (HaCat [1]): 2.19%; max response (NIH3T3): 2.82%

Question: Which Potency (CRL-7250) does the source give for `CCOc1cc(C(C)(C)C)ccc1C1=NC(C)(c2ccc(Cl)cc2)C(C)(c2ccc(Cl)cc2)N1C(=O)N1CCN(CCCS(C)(=O)=O)CC1` (stereo not given) here?
Answer: Its Potency is 5.17 µM (active).

Question: What about the Potency (HaCat [1]) of the same compound?
Answer: Its Potency is 20.6 µM (active).

Question: And the Potency (NIH3T3)?
Answer: The Potency was 9.2 µM (active).

Question: Which results are given for `CC(=O)NC(C)c1cnc(-c2cnc(Oc3ccc(OC(C)C)cc3)s2)s1` (stereo not given)?
Answer: max response (CRL-7250): -17.1%; max response (HaCat [1]): 2.34%; max response (NIH3T3): 0.946%

Question: For `COc1cc(O)c2c(c1)/C=C/C[C@H](O)[C@H](O)C(=O)/C=C\C[C@H](C)OC2=O`, which Potency (CRL-7250) is on record?
Answer: The Potency was 16.4 µM (active).

Question: And the Potency (HaCat [1])?
Answer: Its Potency is 9.2 µM (active).

Question: And the Potency (NIH3T3)?
Answer: The Potency was 5.8 µM (active).

Question: With `C=C1C(=O)OC2/C=C(\CO)CC/C=C(\C=O)C(O)C(OC(=O)C(C)CC)C12` (stereo not given) as the compound, how does the max response (CRL-7250) read?
Answer: Its max response is 0.0349%.

Question: And the outcome (HaCat [1])?
Answer: The outcome was “inactive”.

Question: And the outcome (KB-3-1)?
Answer: The outcome was “inactive”.

Question: What about the outcome (HACAT [2]) of the same compound?
Answer: Its outcome is “inactive”.

Question: Which Potency (CRL-7250) does the source give for `CO[C@H]1[C@@H](O)[C@H](O[C@H]2CC[C@@]3(C)C(CCC4C3CC[C@]35COC6(COC(=O)C6)C3CCC45O)C2)O[C@@H](C)[C@@H]1OC1OC(CO)C(OC2OC(CO)C(O)C(O)C2O)C(O)C1O` (stereo not given in full) here?
Answer: Its Potency is 3.48 µM (active).

Question: And the max response (HaCat [1])?
Answer: The max response was -26.8%.

Question: And the outcome (NIH3T3)?
Answer: The outcome was “inactive”.

Question: How did the max response (CRL-7250) turn out when `CCC(C)CNCC(=O)N1CCC2SC=CC2C1COc1cccc(C)c1` (stereo not given) was run?
Answer: The max response was -4.73%.

Question: And the max response (HaCat [1])?
Answer: The max response was 3.39%.

Question: And the max response (NIH3T3)?
Answer: Its max response is -20.9%.
